Results from PubChem BioAssay (EPA / NIEHS).
The source holds several records for some structures; these can differ, active in one and inactive in another. The source made the active and inactive calls. The calls were made as follows, unless noted: active = hit-call score of the fitted dose curve at least 0.9, where 1 is the maximum; inactive = score below 0.9.

Key:
[1] = BSK_LPS_SRB: Viability Assessment in the BioMAP Diversity Plus: LPS Assay (AID 2283079); details: primary human HUVEC with PBMC;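 also: total protein by sulforhodamine B absorbance as a cytotoxicity measure; measured one day after compound addition; fitted in both directions against DMSO so loss or gain of signal counts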
How it was run: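 Readout is SRB absorbance at 560 nm (0.1% stain, TCA-fixed parallel cultures) as a total-protein cytotoxicity measure. Cells: primary human umbilical vein endothelium plus peripheral blood mononuclear cells, 24 h after chemical exposure; DMSO served as baseline.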

[2] = read-out: Interleukin-1 alpha (IL1a), IL1A (gene 3552); assay: BSK_LPS_IL1a: BioMAP Diversity Plus: LPS Assay for Interleukin-1 alpha (IL1a) Biomarker Activity (AID 2283080); details: primary human HUVEC with PBMC; actives raise or lower the signal
How it was run: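 ELISA read-out of IL-1 alpha from a human primary vascular co-culture (endothelium plus PBMC) under LPS, sampled 24 hours post-dosing. Activity was fitted in both directions relative to DMSO controls.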

[3] = read-out: Monocyte Chemoattractant Protein-1 (MCP1), CCL2 (gene 6347); assay: BSK_LPS_MCP1: BioMAP Diversity Plus: LPS Assay for Monocyte Chemoattractant Protein-1 (MCP1) Biomarker Activity (AID 2283081); details: primary human HUVEC with PBMC; actives raise or lower the signal;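 as to AC50: secreted MCP-1 protein quantified by ELISA in culture supernatant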
How it was run: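 Human endothelial–PBMC co-cultures were dosed with chemical, then LPS-driven MCP-1 levels were quantified by ELISA at 24 h. Activity in either direction was fitted versus DMSO negative control.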

[4] = BSK_LPS_PGE2: BioMAP Diversity Plus: LPS Assay for Prostaglandin E2 (PGE2) Biomarker Activity (AID 2283082); details: primary human HUVEC with PBMC; actives raise or lower the signal
How it was run: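 HUVEC plus PBMC co-culture stimulated with LPS; secreted PGE2 quantified by ELISA 24 h after chemical dosing. Activity fitted bidirectionally against DMSO as negative control and baseline; parallel SRB total-protein staining served as cytotoxicity check.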

[5] = read-out: Tissue Factor, F3 (gene 2152); assay: BSK_LPS_TissueFactor: BioMAP Diversity Plus: LPS Assay for Tissue Factor Biomarker Activity (AID 2283084); details: primary human HUVEC with PBMC; actives raise or lower the signal
How it was run: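 ELISA signal for cell-surface Tissue Factor (CD142) was read 24 h after compound dosing of an LPS-stimulated human endothelial–PBMC primary co-culture. Gain or loss of signal was scored relative to DMSO.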

[6] = read-out: Tumor necrosis factor (Homo sapiens) (UniProt P01375); assay: BSK_LPS_TNFa: BioMAP Diversity Plus: LPS Assay for Tumour Necrosis Factor alpha (TNFa) Biomarker Activity (AID 2283085); details: primary human HUVEC with PBMC; actives raise or lower the signal
How it was run: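 Human umbilical vein endothelial cells co-cultured with PBMC were exposed to test chemical and TNFa measured by ELISA 24 h after dosing. Bidirectional curve fitting was done relative to DMSO as negative control and baseline.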

[7] = read-out: Vascular cell adhesion molecule 1 (VCAM1), VCAM1 (gene 7412); assay: BSK_LPS_VCAM1: BioMAP Diversity Plus: LPS Assay for Vascular cell adhesion molecule 1 (VCAM1) Biomarker Activity (AID 2283086); details: primary human HUVEC with PBMC; actives raise or lower the signal
How it was run: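 Human umbilical vein endothelial cells co-cultured with peripheral blood mononuclear cells under LPS stimulation were exposed to test chemical for 24 h. VCAM-1 levels were then measured by ELISA, with bidirectional curve fitting relative to DMSO as negative control and baseline.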

[8] = read-out: CD38, CD38 (gene 952); assay: BSK_SAg_CD38: BioMAP Diversity Plus: SAg Assay for CD38 Biomarker Activity (AID 2283087); details: primary human HUVEC with PBMC; actives raise or lower the signal
How it was run: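 Fluorescence ELISA of cell-surface CD38 served as the read-out, with either increase or decrease fitted against DMSO controls. Cells were a human umbilical vein endothelium plus PBMC co-culture under SEB/TSST-1 stimulation, measured 24 h after dosing.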

[9] = read-out: CD40, CD40 (gene 958); assay: BSK_SAg_CD40: BioMAP Diversity Plus: SAg Assay for CD40 Biomarker Activity (AID 2283088); details: primary human HUVEC with PBMC; actives raise or lower the signal
How it was run: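 Compounds were dosed onto a human primary endothelial–PBMC co-culture, and after 24 h CD40 was quantified by ELISA using a fluorescence signal. Activity in either direction was fitted relative to DMSO.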

[10] = read-out: CD69, CD69 (gene 969); assay: BSK_SAg_CD69: BioMAP Diversity Plus: SAg Assay for CD69 Biomarker Activity (AID 2283089); details: primary human HUVEC with PBMC; actives raise or lower the signal;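 as to AC50: cell surface CD69 protein quantified by ELISA with fluorescence detection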
How it was run: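 Values derive from bidirectional fitting relative to DMSO vehicle. Cells: umbilical vein endothelium plus peripheral blood mononuclear cells, treated 24 h before fluorescent ELISA for CD69.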

[11] = read-out: Monocyte Chemoattractant Protein-1 (MCP1), CCL2 (gene 6347); assay: BSK_SAg_MCP1: BioMAP Diversity Plus: SAg Assay for Monocyte Chemoattractant Protein-1 (MCP1) Biomarker Activity (AID 2283090); details: primary human HUVEC with PBMC; actives raise or lower the signal
How it was run: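 MCP-1 levels in the endothelial–PBMC SAg co-culture were quantified by ELISA at 24 h post-dosing; both increases and decreases versus DMSO scored. Cytotoxicity monitored by SRB total protein in parallel cultures.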

[12] = read-out: E-selectin (Homo sapiens) (UniProt P16581); assay: BSK_SAg_Eselectin: BioMAP Diversity Plus: SAg Assay for Eselectin Biomarker Activity (AID 2283091); details: primary human HUVEC with PBMC; actives raise or lower the signal
How it was run: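 Co-culture: HUVEC + PBMC. Dose compound; 24 h. ELISA for E-selectin. Bidirectional fit vs DMSO.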

[13] = read-out: Monokine induced gamma interferon (MIG), CXCL9 (gene 4283); assay: BSK_SAg_MIG: BioMAP Diversity Plus: SAg Assay for Monokine induced gamma interferon (MIG) Biomarker Activity (AID 2283092); details: primary human HUVEC with PBMC; actives raise or lower the signal
How it was run: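 Values reflect bidirectional fitting of ELISA-measured MIG against DMSO vehicle, taken 24 h after dosing of a co-culture of human umbilical vein endothelial cells and peripheral blood mononuclear cells.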

[14] = BSK_SAg_PBMCCytotoxicity: PBMC Cytotoxicity Assessment in the BioMAP Diversity Plus: SAg Assay (AID 2283093); details: primary human HUVEC with PBMC;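 also: PBMC viability measured as Alamar Blue reduction fluorescence at 546/580 nm; fitted both ways against DMSO so a hit may be loss or gain of signal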;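 as to AC50: PBMC superantigen activated with SEB plus TSST-1 one hour after compound addition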
How it was run: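 Compound added to 75,000 PBMC/well for 1 h; SEB and TSST-1 then added at 20 ng/mL final each; 90 h incubation; Alamar Blue 6 h; read 546/580 nm ex/em. Activity fitted bidirectionally relative to DMSO baseline.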

[15] = read-out: Interleukin-8 (IL8), CXCL8 (gene 3576); assay: BSK_SAg_IL8: BioMAP Diversity Plus: SAg Assay for Interleukin-8 (IL8) Biomarker Activity (AID 2283094); details: primary human HUVEC with PBMC; actives raise or lower the signal
How it was run: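 Human umbilical vein endothelial cells co-cultured with peripheral blood mononuclear cells; IL-8 measured by ELISA 24 h after chemical dosing. Bidirectional concentration-response fitting used DMSO as negative control and activity baseline.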

[16] = BSK_SAg_Proliferation: Cell Proliferation Assessment in the BioMAP Diversity Plus: SAg Assay (AID 2283095); details: primary human HUVEC with PBMC;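 also: relative cell number as total protein by SRB absorbance in sub-confluent culture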
How it was run: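 Human umbilical vein endothelial cells co-cultured with peripheral blood mononuclear cells; total protein measured by sulforhodamine B staining (0.1% SRB after 10% TCA fixation), absorbance at 560 nm, at 96 h. Bidirectional fit against DMSO baseline.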

[17] = target: human CYP2D6, CYP2D6 (gene 1565) (UniProt P10635); assay: NVS_ADME_hCYP2D6: NovaScreen (NVS) CYP450-related Enzyme Activity (ADME) Assay for human CYP2D6 (AID 2283107; active = hit-call score of the fitted dose curve at least 0.9, where 1 is the maximum)
How it was run: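 Insect-cell recombinant enzyme + fluorogenic substrate, cell-free; 1 h incubation; fluorescence intensity readout. Acetonitrile = neg. ctrl/baseline. Single-point 10 uM, duplicate; follow-up concentration series.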

Measured: AC50

Tumor necrosis factor (Homo sapiens), sequence (P01375 whole entry, looked up): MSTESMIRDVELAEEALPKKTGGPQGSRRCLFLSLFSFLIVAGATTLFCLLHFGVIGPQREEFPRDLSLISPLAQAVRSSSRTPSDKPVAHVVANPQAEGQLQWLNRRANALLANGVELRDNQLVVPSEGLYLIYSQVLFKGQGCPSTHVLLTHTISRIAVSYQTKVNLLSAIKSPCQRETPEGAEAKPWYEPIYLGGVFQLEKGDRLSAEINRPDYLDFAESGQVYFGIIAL
E-selectin (Homo sapiens), sequence (P16581 whole entry, looked up): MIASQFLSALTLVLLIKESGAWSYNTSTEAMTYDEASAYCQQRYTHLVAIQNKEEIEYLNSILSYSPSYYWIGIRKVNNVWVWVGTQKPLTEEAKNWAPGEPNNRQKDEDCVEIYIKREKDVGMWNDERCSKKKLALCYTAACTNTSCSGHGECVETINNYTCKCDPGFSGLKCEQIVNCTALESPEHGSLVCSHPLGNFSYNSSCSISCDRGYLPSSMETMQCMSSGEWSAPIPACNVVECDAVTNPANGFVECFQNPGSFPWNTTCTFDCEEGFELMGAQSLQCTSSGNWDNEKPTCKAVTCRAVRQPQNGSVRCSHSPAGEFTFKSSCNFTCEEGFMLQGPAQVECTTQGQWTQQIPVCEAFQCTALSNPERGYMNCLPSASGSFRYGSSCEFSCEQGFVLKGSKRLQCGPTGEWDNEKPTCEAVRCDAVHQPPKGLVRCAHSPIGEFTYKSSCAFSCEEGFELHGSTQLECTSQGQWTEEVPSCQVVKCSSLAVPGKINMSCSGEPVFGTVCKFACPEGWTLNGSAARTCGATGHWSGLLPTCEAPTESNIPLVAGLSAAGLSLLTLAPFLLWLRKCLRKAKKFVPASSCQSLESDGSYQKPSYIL
human CYP2D6, CYP2D6 (gene 1565), sequence (P10635 whole entry, looked up): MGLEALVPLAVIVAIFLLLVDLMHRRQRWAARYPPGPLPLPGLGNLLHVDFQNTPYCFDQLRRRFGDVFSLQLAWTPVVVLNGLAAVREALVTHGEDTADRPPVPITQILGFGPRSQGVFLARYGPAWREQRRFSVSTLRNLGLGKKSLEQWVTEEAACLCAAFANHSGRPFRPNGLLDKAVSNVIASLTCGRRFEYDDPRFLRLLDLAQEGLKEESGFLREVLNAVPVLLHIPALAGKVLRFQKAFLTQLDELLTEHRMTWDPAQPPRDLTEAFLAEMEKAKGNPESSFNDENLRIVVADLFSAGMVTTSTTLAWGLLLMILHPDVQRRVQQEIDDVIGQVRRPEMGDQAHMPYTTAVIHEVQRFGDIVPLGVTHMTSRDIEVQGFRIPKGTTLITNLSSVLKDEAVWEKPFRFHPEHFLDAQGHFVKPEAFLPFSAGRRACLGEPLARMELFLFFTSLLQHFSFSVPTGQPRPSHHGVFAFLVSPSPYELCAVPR

O=Nc1ccc(O)cc1
active: [17] 3.79 µM
inactive: all other assays above

O=C(c1ccc(O)cc1)c1ccc(O)cc1O
inactive: [1] | [2] | [3] | [4] | [5] | [6] | [7] | [8] | [9] | [10] | [11] | [12] | [13] | [14] | [15] | [16]
active: [8] 20 µM | [16] 14.2 µM

COCc1c(C(C)C)nc(C(C)C)c(/C=C/[C@@H](O)C[C@@H](O)CC(=O)O)c1-c1ccc(F)cc1
active: [1] 0.023 µM | [2] 0.00777 µM | [5] 0.00778 µM | [9] 0.126 µM | [10] 0.0293 µM | [12] 0.0215 µM | [15] 0.00783 µM | [16] 0.0185 µM
inactive: [3] | [4] | [6] | [7] | [11] | [13] | [14]

CCO[Si](C)(OCC)OCC
not listed: [17]
inactive: all other assays above

CC(C)C(=O)C(C)C
not listed: [17]
inactive: all other assays above

CCCCC(CC)COCC1CO1 (stereo unspecified)
not listed: [17]
inactive: all other assays above

C=CC(=O)OCC(Br)CBr (stereo unspecified)
active: [1] 31 µM | [2] 18.3 µM | [3] 30 µM | [5] 16.7 µM | [6] 11 µM | [7] 10.9 µM | [8] 15.3 µM | [9] 11.7 µM | [10] 10.2 µM | [11] 24.8 µM | [12] 8.13 µM | [13] 20 µM | [14] 6.05 µM | [15] 6.6 µM | [16] 1.66 µM
inactive: [4]

O=C(Nc1ccccc1SSc1ccccc1NC(=O)c1ccccc1)c1ccccc1
inactive: [3] | [4] | [5] | [11] | [12] | [13]
active: [1] 5.31 µM | [2] 2.65 µM | [6] 5.18 µM | [7] 9.83 µM | [8] 5.21 µM | [9] 8.91 µM | [10] 2.01 µM | [14] 2.78 µM | [15] 6.04 µM | [16] 3.19 µM

C=CCOCC(O)CCl (stereo unspecified)
not listed: [17]
inactive: all other assays above
